Rce1 inh = yeast Rce1p protease inhibitors, primary screen, biochemical, fluorescence, cell-free homogeneous | CAAX prenyl protease 2 (Saccharomyces cerevisiae (strain ATCC 204508 / S288c)), Q03530 | yeast membranes, quenched prenylated peptide cleavage fluorescence | calls only | hit rate 0.27% among 290,000 | AID 2563, 2010;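 active = fall in fluorescence gain of 50% or more versus controls, with final raw signal at or below 3038400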;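 note: plate controls were neutral control wells for no effect and wells lacking membranes for full effect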
PLC-beta3 inh = human PLC-beta3 inhibitors, primary screen, biochemical, fluorescence. 1-phosphatidylinositol 4,5-bisphosphate phosphodiesterase beta-3 (Homo sapiens), Q01970. Purified PLC-beta3, fluorogenic substrate. inhibition, % at 12.2 µM. hit rate 0.18% among 370,000;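 note: 0% = median of compound wells on plate and 100% = full blocker control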
PLCg1 inh = PLC-gamma1 enzyme inhibitors, primary screen, biochemical, fluorescence, purified enzyme | hit rate 0.84% among 370,000 | inhibition, % at 12.2 µM | fluorogenic substrate; in the data active = inhibition above about 9.5%
ADAM10 inh = human ADAM10 inhibitors, primary screen, biochemical, QFRET, HTS; Disintegrin and metalloproteinase domain-containing protein 10 (Homo sapiens), O14672; recombinant ADAM10, EDANS/DABCYL FRET peptide cleavage, 3 h; inhibition, % at 7 µM; hit rate 0.62% among 370,000; AID 720582, 2013;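 active = inhibition above a per-campaign cutoff equal to the mean of compounds falling between control-based bounds plus 3 SD, cut at about 20% in these data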;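 note: 0% = DMSO wells while the 100% control is not disclosed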
ADAM17 inh = ADAM17 inhibitors, primary screen, biochemical, QFRET; Disintegrin and metalloproteinase domain-containing protein 17 (Homo sapiens), P78536; recombinant ADAM17, EDANS/DABCYL FRET peptide cleavage; inhibition, % at 6.95 µM; hit rate 0.83% among 370,000; AID 720648, 2013;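 active = inhibition above the mean of compounds lying between control limits plus 3 SD, set per campaign, cut at about 8.5% in these data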;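 note: 0% = DMSO-only wells as the low control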
Target sequence (P78536 215-824 limits assumed): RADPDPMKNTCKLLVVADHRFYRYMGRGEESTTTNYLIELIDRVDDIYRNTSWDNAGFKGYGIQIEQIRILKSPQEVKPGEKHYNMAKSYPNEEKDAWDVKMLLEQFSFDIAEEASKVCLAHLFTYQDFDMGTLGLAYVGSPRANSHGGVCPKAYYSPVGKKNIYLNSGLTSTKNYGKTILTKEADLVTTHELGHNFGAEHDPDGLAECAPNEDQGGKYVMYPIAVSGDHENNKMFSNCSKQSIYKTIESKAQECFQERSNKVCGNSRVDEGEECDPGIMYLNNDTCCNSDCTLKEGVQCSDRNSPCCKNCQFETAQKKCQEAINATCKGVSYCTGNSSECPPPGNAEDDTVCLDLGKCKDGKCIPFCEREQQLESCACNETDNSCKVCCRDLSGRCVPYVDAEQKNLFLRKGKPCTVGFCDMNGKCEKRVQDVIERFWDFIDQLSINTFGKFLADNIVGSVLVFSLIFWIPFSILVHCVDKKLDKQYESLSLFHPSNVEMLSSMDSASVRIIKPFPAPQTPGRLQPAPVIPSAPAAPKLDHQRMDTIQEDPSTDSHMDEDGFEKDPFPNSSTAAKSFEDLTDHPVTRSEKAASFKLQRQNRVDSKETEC
ADAM10 confirm = human ADAM10 inhibitors, confirmation, biochemical, QFRET, triplicate; hit rate 1% among 2,100; shares compounds with ADAM10 inh; inhibition, % at 6.95 µM; ADAM10 QFRET peptide cleavage, EDANS fluorescence;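 active = inhibition above about 20% chosen separately for each screening run, limit read from the data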;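 note: 0% = DMSO wells and 100% = marimastat wells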
ADAM17 ctr = ADAM17 inhibitors, counter-screen for ADAM10 exosite inhibitor project, biochemical, QFRET, high throughput | inhibition, % at 6.95 µM | hit rate 0.5% among 2,100 | AID 743214, 2013 | shares compounds with ADAM10 inh | ADAM17 QFRET peptide cleavage, EDANS fluorescence;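 active = mean triplicate inhibition above the solvent-only control wells' mean plus 3 SD, cut at about 12% in these data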;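 note: 0% = DMSO wells and 100% = marimastat wells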
ADAM10 ctr = ADAM10 inhibitors, counter-screen for ADAM17 exosite inhibitor project, biochemical, FRET, human ADAM10; shares compounds with ADAM17 inh; recombinant ADAM10, EDANS/DABCYL FRET peptide cleavage, 3 h; inhibition, % at 6.95 µM; hit rate 47% among 2,900; AID 743256, 2014;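 active = mean inhibition over the triplicate runs exceeds the activity threshold set in the earlier primary screen, cut at about 20% in these data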;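 note: 0% = DMSO wells and 100% = marimastat wells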
ADAM17 confirm = ADAM17 inhibitors, hit retest, confirmation, biochemical, QFRET peptide cleavage; shares compounds with ADAM17 inh; recombinant ADAM17, EDANS/DABCYL QFRET peptide cleavage; inhibition, % at 6.95 µM; hit rate 65% among 2,900;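 active = mean inhibition across replicates above the hit cutoff set in the primary screen, cut at about 8.5% in these data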;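 note: 0% = DMSO wells and 100% = marimastat wells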
PLCgamma1 ctr = PLC-gamma1 enzyme inhibitors, counter-screen for PLC-beta3 inhibitor project, biochemical, fluorescence. shares compounds with PLCg1 inh. purified PLC-gamma1, fluorogenic substrate. inhibition, % at 12.3 µM. hit rate 3.1% among 3,300; in the data active = inhibition above about 9.5%
PLCbeta3 conf = PLC-beta3 inhibitor confirmation, biochemical, fluorescence, purified enzyme; shares compounds with PLCg1 inh; fluorogenic substrate fluorescence; inhibition, % at 12.3 µM; hit rate 1% among 3,300; AID 743261, 2014
Starred values were filed as active, the others as inactive; i = inactive; . = not tested or not shown. An excerpt weighted towards active compounds, which were near 2.1% of everything screened. Cut-off read from the data, not from the text of the source, unless noted: active = inhibition above about 11%; inactive = the rest.

SMILES | Rce1 inh | PLC-beta3 inh | PLCg1 inh | ADAM10 inh | ADAM17 inh | ADAM10 confirm | ADAM17 ctr | ADAM10 ctr | ADAM17 confirm | PLCgamma1 ctr | PLCbeta3 conf
CC(=O)Nc1ccc(SC[C@H](Cc2ccccc2)N2CC[C@@H](C(C)(C)C)CCC2=O)cc1 | . | 3.2 | 11.2* | 36.1* | 12.2* | 5.1 | 1.2 | 21.6* | 15.1* | 3.1 | 3.5
Cc1ccc(NC(=O)C2CCCC2)cc1Cl | i | -8.2 | 0.7 | 1.9 | -2.1 | . | . | . | . | . | .
FC(F)(F)COc1nc(OCC(F)(F)F)nc(N2CCN(c3ccccc3)CC2)n1 | i | 0.7 | 0.7 | 3.9 | -2.7 | . | . | . | . | . | .
CC(=O)c1cccc(CN2CCC(n3nccc3NC(=O)c3ccc4c(c3)OCO4)CC2)c1 | i | -3.5 | 2.1 | -5.2 | -2.7 | . | . | . | . | . | .
OCC1(Cc2cccc(Cl)c2)CCCN(Cc2sc(N3CCCC3)nc2Cl)C1 (configuration not stated) | i | -1.8 | 12.8* | 13.0 | 10.2* | . | . | 17.1 | 9.7* | 0.1 | -27.5
CCOc1ccc(NS(=O)(=O)c2cc(NC(=O)c3ccc(C)cc3)ccc2Cl)cc1 | i | 1.5 | 3.7 | 27.6* | 12.7* | 7.6 | 2.4 | 38.6* | 22.0* | . | .
COc1ccccc1N(CC(O)CN1CCCCC1)S(=O)(=O)c1ccc(C)cc1 (configuration not stated) | i | -0.6 | 6.4 | 8.4 | 0.3 | . | . | . | . | . | .
CC(=O)c1ccc(NS(=O)(=O)c2cccc(C(=O)Nc3ccccc3C(=O)O)c2)cc1 | i | -28.2 | -21.5 | 1.9 | 0.0 | . | . | . | . | . | .
Cc1ccc(NC2CCCN(C(=O)c3cc4ncccn4n3)C2)cc1C (configuration not stated) | i | -9.6 | -1.9 | -9.3 | -4.0 | . | . | . | . | . | .
COc1ccccc1NC(=O)CNC(c1ccccc1)c1ccccc1 | . | -2.9 | 13.2* | 29.1* | 9.0* | 1.4 | 0.8 | 20.0* | 10.9* | -3.5 | -6.8
C[C@@H]1CCCCO[C@@H](CN(C)S(=O)(=O)c2ccccc2)[C@@H](C)CN([C@H](C)CO)C(=O)c2cc(NS(=O)(=O)c3ccc(F)cc3)ccc2O1 | . | 8.1 | 16.6* | 27.4* | 16.7* | 4.1 | 0.3 | 28.1* | 15.4* | -1.8 | -5.5
O=C1NC[C@H](CC2CCCCC2)N(CCc2cccc(F)c2)C1=O | i | 0.2 | 1.3 | 1.4 | -2.3 | . | . | . | . | . | .
COc1ccc(C(=O)NC(=S)Nc2ccc(N3CCCC3)cc2)cc1 | i | -1.4 | -0.5 | -8.0 | -0.7 | . | . | . | . | . | .
COc1ccc2c(c1)[C@]1(C(=O)N2C)C2=C(CCCC2=O)Oc2cc(C)oc(=O)c21 | . | 3.5 | 4.8 | 2.4 | -0.7 | . | . | . | . | . | .
COc1cc(/C=N/NC(=O)c2ccc(C)nc2)cc([N+](=O)[O-])c1O | i | 8.3 | 9.9* | 22.2* | 5.9 | 0.6 | -0.5 | . | . | 6.0 | 7.9
CC(C)(C)c1ccc(S(=O)(=O)Nc2ccc(C(O)(C(F)(F)F)C(F)(F)F)cc2)cc1 | . | 5.5 | 12.6* | 61.6* | 27.0* | 2.5 | 0.8 | 53.7* | 30.9* | -2.6 | -8.3
O=C1C=C(c2ccc3[nH]ccc3c2)C[C@@H](c2ccc(Cl)cc2)C1 | . | -89.2 | -58.2 | 21.1* | 15.4* | 9.8 | 3.6 | 7.4 | 8.2 | . | .
COc1cccc(NC(=O)C(Sc2nnc(-c3ccncc3)n2-c2ccc(Cl)cc2)c2ccccc2)c1 (configuration not stated) | i | 4.3 | 11.1* | 38.3* | 14.1* | 9.3 | 2.8 | 29.8* | 15.6* | -0.3 | -1.4
COc1ccc(CC(=O)N/N=C/c2cccn2-c2ccc([N+](=O)[O-])cc2)cc1OC | i | 4.1 | 11.8* | 21.1* | 7.6 | 0.0 | -0.1 | . | . | 4.2 | 4.0
COc1ccc(/C=N/Nc2nnc(C)n2N)cc1OC | i | 0.6 | 7.6 | -4.8 | -4.5 | . | . | . | . | . | .
Cc1ccc(S(=O)(=O)c2cccc(S(=O)(=O)N3CCCC3)c2)cc1S(=O)(=O)N1CCCC1 | i | 13.9* | 9.9* | 29.4* | 17.1* | -0.6 | 0.1 | 17.1 | 8.0 | -0.6 | 0.5
CCOc1ccc(N2CC(C(=O)Nc3nnc(CC)s3)CC2=O)cc1 (configuration not stated) | i | -10.2 | -1.0 | -2.4 | -0.3 | . | . | . | . | . | .
CCOC(=O)COc1ccc2ccccc2c1/C=C/[N+](=O)[O-] | i | -3.7 | -2.6 | -13.0 | -4.0 | . | . | . | . | . | .
CC(C)CC(COCc1cccc(C(F)(F)F)c1)N1CCN(C(=O)c2cccc(C(F)(F)F)c2)CCC1=O (configuration not stated) | i | 4.6 | 9.6* | 21.0* | 7.4 | 2.9 | -0.5 | . | . | 1.1 | 2.4
CCO[C@H]1OC(C(=O)NCc2nc3ccccc3[nH]2)=C[C@@H](c2ccccc2)[C@@H]1CCCO | i | 0.0 | 0.0 | -2.6 | -1.9 | . | . | . | . | . | .
O=C(CSc1ccc(Br)c2cccc(Cl)c12)Nc1ccc(S(=O)(=O)Nc2nccs2)cc1 | i | -3.5 | 11.0* | 31.8* | 15.8* | 11.1 | 5.2 | 22.7* | 13.8* | -6.1 | -9.9
Cc1cccc(NC(=O)c2ccc(NS(=O)(=O)c3cccc4cccnc34)cc2)c1 | . | -4.7 | 8.9 | 24.1* | 12.8* | 4.1 | 1.4 | 23.8* | 14.7* | . | .
CCC1CO/C(=C(\C(Cl)=C(Cl)Cl)[N+](=O)[O-])N1 (configuration not stated) | i | 8.3 | 9.7* | 33.0* | 12.9* | 15.6 | 5.5 | 30.4* | 17.3* | 1.7 | 8.7
CC(C)(C)Nc1scc(-c2ccccc2)[n+]1-c1ccccc1 | i | -8.2 | 9.7* | 42.1* | -18.1 | -0.6 | -0.2 | . | . | -3.5 | -7.5

Screens (PubChem BioAssay)
